The inhibition is the drop in the measured response relative to a control, in per cent.

Hit rate of the full screen: of about 370,000 compounds, about 2,400 (0.65%) were called active. This is one part of a sample in which actives are shown more often than they occur.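 Rule for the calls: active = inhibition above the screen-wide mean plus 3 SD (cut at about 13% in these data); inactive = the rest.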

We go through 46 compounds from PubChem BioAssay AID743269 (The Scripps Research Institute Molecular Screening Center, 2014).

This assay deals with HIV-1 integrase (with human LEDGF/p75). Kind of assay: blockers of LEDGF/p75-dependent integrase strand transfer – biochemical, TR-FRET, high throughput, primary screen (AID 743269).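 Note: signal is the Cy5 over europium emission ratio at 671 and 618 nm; 0% = plate median of compound wells.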 Particulars: TR-FRET IN-LEDGF/p75 DNA integration, Eu/Cy5; at 3.7 µM; active compounds read high. A general note: In TR-FRET formats the signal depends on donor and acceptor labels being close together.
For `CC(=O)c1ccccc1NC(=O)COC(=O)C1COc2ccccc2O1` (stereo unspecified), the inhibition is -3.4% (inactive).
In the case of `CN(C)S(=O)(=O)c1cccc(C(=O)N/N=C\c2ccco2)c1`, the inhibition was -0.56% (inactive).
In the case of `O=C(NC1CCCC1)C1CSCCS(=O)(=O)N1Cc1ccccc1` (stereo unspecified), the inhibition was 0.83% (inactive).
On to `O=C(c1ccncc1)N1CC[C@H]2[C@H](CCCN2Cc2ccc(F)cc2)C1`, for which the inhibition is 1.57% (inactive).
With `Cc1ccc(Cn2cc(CN3[C@@H](C)COc4cc(Br)ccc4S3(=O)=O)nn2)cc1`, the inhibition is 4.11% (inactive).
The same measure for `Cc1nc(CNc2ncnc3ccc(-c4ccc5c(c4)OCO5)cc23)cs1`: -1.03% (inactive); for `Cc1cc(=O)oc2c3c(cc(OCC(=O)N[C@H](C(=O)O)c4ccccc4)c12)OC(C)(C)CC3`: 18.2% (active).
With `N#Cc1ccc(OC[C@@H](O)CN2CCC(C(O)(c3ccccc3)c3ccccc3)CC2)c(F)c1` the figure was 1.07% (inactive).
Regarding `O=C1C=CC(=O)N1c1ccc(N2CCCCC2)cc1`, the inhibition is 14.3% (active).
The same measure for `COc1cccc(N(C)C(=O)[C@@H](C)[C@@H](O)c2ccc3ccccc3c2)c1`: 2.81% (inactive).
For `CC(=O)C1(C(=O)Nc2nccs2)CC(c2ccccc2C(F)(F)F)=NO1` (stereo unspecified), the inhibition is 1.17% (inactive).
On to `COC(=O)c1cc(N2CCNCC2)nc2ccccc12`, for which the inhibition is -3.62% (inactive).
For `CC1(C(=O)NCc2ccc3c(c2)OCO3)CCN1CCc1ccccc1` (stereo unspecified), the inhibition was 3.29% (inactive).
Regarding `COc1ccc(-n2c(COc3ccc(C)cc3)nnc2SCC(=O)Nc2ccc(Oc3ccccc3)cc2)cc1`, the inhibition is -0.53% (inactive).
With `CCCCNC(=O)OC1CC2CC1[C@H]1CCCCN1C2=O` (stereo partly specified), the inhibition is 25.4% (active).
For the compound `O=C(NCc1ccc(Cl)cc1)C1CCCN(c2nc3ccccc3o2)C1` (stereo unspecified), the inhibition is -2.98% (inactive).
The same measure for `O=C(CCS(=O)(=O)c1ccccc1)Nc1ccc(Cl)c(Cl)c1`: -0.44% (inactive).
`Cc1oc2c(c1C(=O)N1CCOCC1)C(=O)c1ccccc1C2=O`: the inhibition is 18.3% (active).
For the compound `Cc1ccc(C)c(NC(=O)CCS(=O)(=O)c2ccccc2)c1`, the inhibition was 1.44% (inactive).
With `Cc1cc2c(c(=O)n1C)C(C(C)C)C(C#N)=C(N)O2` (stereo unspecified), the inhibition was 0.88% (inactive).
Turning to `Cc1ccccc1NC(=O)C1CCN(c2ncccn2)CC1`, the inhibition is -1.73% (inactive).
Take `COC1=C[C@H](C(=O)NCCNC(C)=O)[C@H](C)[C@@H](c2ccccc2)CC1=O`: the inhibition is -0.49% (inactive).
As for `CN(C)Cc1cn(-c2ccc(-c3noc4c3C(=O)N(CC(=O)N3CCOCC3)CC4)cc2)nn1`, the inhibition was -1.95% (inactive).
For the compound `CCCn1c(C)cc(-c2csc(NC(=O)CCc3nc4ccccc4c(=O)[nH]3)n2)c1C`, the inhibition is 5.25% (inactive).
As for `COc1cccc(CNC(=O)C2CCCN(c3nc4ccccc4o3)C2)c1OC` (stereo unspecified), the inhibition is 3.24% (inactive).
The same measure for `CCCCC(=O)N[C@@H]1CC[C@@]23CCCN2C(=O)CCC[C@H]3[C@H]1C`: 0.47% (inactive); for `CCC(=O)OCCCN1C(=O)CCC12CCC(c1ccccc1)CC2` (stereo unspecified): 2.48% (inactive).
Take `CN(C(=O)COC(=O)c1cc(=O)[nH]c2ccccc12)C1CCCCC1`: the inhibition was -9.3% (inactive).
`COCCn1nnnc1C(c1cc2ccc(OC)cc2[nH]c1=O)N1CCc2ccccc2C1` (stereo unspecified): the inhibition was 23.1% (active).
Consider `Cc1ccc(-n2c(SCC(=O)Nc3cccc4ccccc34)nnc2-c2ccccn2)cc1`, for which the inhibition was -0.35% (inactive).
Take `Cc1ccc(-c2cnc(NC(=O)CCC(=O)N(C)Cc3ccccc3)n2C)cc1`: the inhibition was 38.1% (active).
The same measure for `CCN(CC)C(=O)CC[C@@H]1CC[C@]2(CCCN(S(=O)(=O)C3CCCCC3)C2)O1`: -3.12% (inactive); for `Nn1c(SCC(=O)Nc2ccc(S(N)(=O)=O)cc2)nnc1-c1n[nH]c2c1CCC2`: 5.06% (inactive); for `CC(C(=O)Nc1ccccc1-c1ccccc1)N1CCOCC1` (stereo unspecified): -2.51% (inactive).
With `Cn1c(SCc2nc3ccccc3s2)nnc1-c1ccc2c(c1)OCO2`, the inhibition was 14.7% (active).
As to `O=C(NC1CCCCC1)N1CCc2[nH]c3ccccc3c2C1`, the inhibition was 35.1% (active).
With `O=C(NCc1ccccn1)c1cnc2sccn2c1=O` the figure was 3.23% (inactive); with `COC(=O)[C@]12C[C@H](CC(=O)NCCc3ccccc3OC)C(=O)N(Cc3ccco3)C1=C[C@H](C(C)C)O[C@@H]2C1CC1`, -0.43% (inactive).
Take `C=CCN1C(=O)C(O)(CC(=O)c2ccccn2)c2ccccc21` (stereo unspecified): the inhibition is 15.4% (active).
As to `Cc1cc(=O)[nH]c(SCC(=O)Nc2ccc(F)cc2F)n1`, the inhibition is -4.09% (inactive).
Consider `COc1ccc(CN2C(=O)N3Cc4cc(OC)ccc4C3CS2(=O)=O)cc1` (stereo unspecified), for which the inhibition was 0.03% (inactive).
Regarding `COc1ccc2c(C)cc(SCC(=O)NCC3CCCO3)nc2c1` (stereo unspecified), the inhibition was 5.4% (inactive).
Turning to `COc1ccc([C@H]2OC(=O)C[C@H]2C(=O)N2CCN(c3ccccc3F)CC2)cc1OC`, the inhibition is 1.9% (inactive).
As for `COC(=O)C1CN(CC(C)C)CCS(=O)(=O)N1Cc1ccc(C)cc1` (stereo unspecified), the inhibition is 1.62% (inactive).
As to `COc1cccc(C2CC(c3cccs3)=NN2C(=O)CSC2=NCCS2)c1OC` (stereo unspecified), the inhibition is -1.38% (inactive).
Take `CCOC(=O)C1CCN(C(=O)C(C)(C)NC(=O)Nc2ccccc2Cl)CC1`: the inhibition is -0.46% (inactive).
